VCAM1 pot – enhances TNF alpha induced VCAM1 expression in HUVEC. HUVEC TNFa-stimulated VCAM-1 immunofluorescence, high-content imaging; scaled per plate to unstimulated/TNFa-only wells. activation, % at 2 µM. 0.19% of 93,000 active;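 active means activation above the screen mean plus 3 SD, with well images confirming the hit on visual review, cut at about 28% in these data, passing the limit was not always enough; inconclusive means activation above that limit but images do not confirm it; inactive means activation not above that limit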;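 further: signal is the number of cytoplasmic VCAM-1 stained grains per positive cell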
VCAM1 pot confirm – potentiators of TNFa-induced VCAM1 expression, confirmation, imaging, HUVEC, triplicate retest. shares compounds with VCAM1 pot. activation, % at 2 µM. HUVEC TNFa-stimulated VCAM-1 immunofluorescence imaging. 230 tested, under 10 active;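 active means activation above 30% in triplicate retests at 2 µM, then confirmed by visual review of the well images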;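 further: scaled per plate between unstimulated and TNFa-stimulated DMSO control wells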
Numbers without * were called inactive; ? = inconclusive. The entries come from a sample that favours hits as a whole.

SMILES	VCAM1 pot	others
CC(C)(C)NC(=O)C(c1ccccc1)N(C(=O)C1CSC(=O)C1)c1ccccc1 (stereo unspecified)	-2.2
C/C(=C\C(=O)O)CC(=O)O	3.7
C=CCNC(=O)CC(=O)N/N=C/c1ccccc1F	0.4
CC(=O)Nc1ccc(S(=O)(=O)NC(CC(=O)NC2CCCCC2C)C(C)C)cc1 (stereo unspecified)	30.9*	VCAM1 pot confirm=-13.8
Cn1c(N)c(C(=O)COC(=O)C2=COCCO2)c(=O)n(C)c1=O	-36.4
Cc1noc(C)c1S(=O)(=O)N1CCCC(C(=O)Nc2cccnc2)C1 (stereo unspecified)	-0.4
C=CCc1ccc(OCc2ccc(C(=O)OC)o2)c(OC)c1	-0.5
O=C(NC(NCCCN1CCOCC1)(C(F)(F)F)C(F)(F)F)C1CCCCC1	-5.4
Clc1ccc(CSc2cc3c(nn2)-c2ccccc2CC3)cc1	-9.5
CCn1c(CSc2nc3ccccc3[nH]2)n[nH]c1=S	24.9
Cn1c(SCC(=O)NC2CC2)nnc1-c1cccc(NC(=O)c2ccccc2F)c1	0.4
C1=C(CCNCC2CC2)CCCC1	0.4
CCCn1nc([N+](=O)[O-])c(C(C#N)c2nc3ccccc3s2)c(Cl)c1=O (stereo unspecified)	-50.7
Cc1cc2ncn(C(=O)N3CCCC3)c2cc1C	-12.5
CN(c1ccccc1C(=O)NCc1ccccn1)S(C)(=O)=O	5.6
CCOC(=O)N1CCC(NC(=O)c2ccc(OC)c(CN3CC(=O)N4CCCC4C3=O)c2)CC1 (stereo unspecified)	-22.5
COc1ccc(CN(C)C2CCCCC2)c(C)c1C	4.4
CCn1nccc1C(=O)Nc1nccs1	?	VCAM1 pot confirm=-13.0
COc1ccc(-c2c3c(nc4sc5c(Cl)nc(C)nc5c24)CCC3)cc1	1.5
Cc1cccc(CCNS(=O)(=O)c2ccc3c(c2)oc(=O)n3C)c1	110.7*	VCAM1 pot confirm=-13.9
Cc1ccc(NC(=O)CCc2ccc(S(=O)(=O)N3CCOCC3)cc2)c(C)c1	3.6
CCOC(=O)C1=C(c2cccc(F)c2)NC(=S)NC1C (stereo unspecified)	-6.1
COc1ccc(C(=O)Nc2cccnc2)cc1S(=O)(=O)N1CCOCC1	-5.4
CCOc1ccc(-c2nnn(CC(=O)c3ccc4c(c3)OCCO4)n2)cc1	84.5*	VCAM1 pot confirm=-19.9
CCOC(=O)c1cc(CC)sc1NC(=O)Cc1ccccc1	34.9*	VCAM1 pot confirm=-8.9
SMILES	VCAM1 pot	others
O=C(COC(=O)c1cc(S(=O)(=O)N2CCOCC2)c(Cl)cc1Cl)Nc1ncc(C(F)(F)F)cc1Cl	-0.7
Cc1c(NC(=O)CC2CC(C)OC2=O)c(=O)n(-c2ccccc2)n1C (stereo unspecified)	1.7
Cc1cc(C(F)(F)F)nc(NCc2cccnc2)n1	?	VCAM1 pot confirm=-16.9
CCOC(=O)C1(P(=O)(c2ccc(Cl)cc2)c2ccc(Cl)cc2)CCC1	-0.6
O=C(Oc1ccc2ccccc2c1)c1ccccc1	3.8
C=CCNC(=O)/C(=C\C=C\c1ccccc1)NC(=O)c1ccc(OCCCC)cc1	3.6
NC(=O)C1CCN(C(=O)CCSc2ccccc2)CC1	5.1
Cc1ccc(-c2nn(-c3ccccc3)cc2C2CC(c3cccs3)=NN2C(=O)CCCC(=O)O)cc1 (stereo unspecified)	30.5*	VCAM1 pot confirm=-10.7
CCOC(=O)C1=C(CSc2nc3c(cc2C#N)CN(C)CC3)OC(N)=C(C#N)C1c1ccccc1 (stereo unspecified)	-95.7
COCCn1c(SCC(=O)Nc2nnc(C)s2)nnc1-c1c[nH]c2ccccc12	5.2
CCC/C(=N/NC(=O)c1csc(C)c1C)c1ccc(Cl)s1	1.0
CCOC(=O)c1c(-c2ccc(Cl)cc2)cn2ccccc12	-3.7
CC(=O)c1ccc(N2CCN(S(=O)(=O)c3cccc(S(=O)(=O)N4CCOCC4)c3)CC2)cc1	-7.6
COc1cc(OC)c(C(=O)Nc2ccc(S(=O)(=O)Nc3ncccn3)cc2)cc1OC	-9.9
Cc1c(C(N)=O)c(N)c(C(=O)c2ccccc2)n1-c1ccccc1	-3.8
COc1ccc(CSc2nnnn2C)cc1F	-3.6
CCC(C(=O)N1CCN(c2cccc(Cl)c2)CC1)c1ccccc1 (stereo unspecified)	-1.2
COc1ccc(CNC(=O)c2ccc(CN3CCOCC3)cc2)cc1	-7.8
O=C(NC(=S)N(Cc1ccccc1)Cc1ccccc1)c1ccccc1F	3.7
Cc1ccc(S(=O)(=O)N2CCN(S(C)(=O)=O)CC2)cc1	7.0
CCOc1ccccc1CNS(=O)(=O)c1ccc2c(c1)oc(=O)n2C	-7.6
Cc1nc2ccccc2n1CC(O)COC1CCCCC1 (stereo unspecified)	3.2
COc1ccc(CNC(=O)c2ccc(C)o2)cc1	13.2
O=C(COc1ccc(S(=O)(=O)N2CCCCC2)cc1)NC1CCCCC1	-3.8
CCOC(=O)C1CCN(C(=O)C2CCN(c3nc4ccc(OC)cc4s3)CC2)CC1	114.0*	VCAM1 pot confirm=-3.2
SMILES	VCAM1 pot	others
CCCC1=C(C(=O)OCC)C(c2c(C)nn(-c3ccccc3)c2Cl)C(C#N)=C(N)O1 (stereo unspecified)	43.6*	VCAM1 pot confirm=-24.0
Clc1ccc(COc2ccccn2)cc1Cl	-7.6
CCOC(=O)c1ccc(NC(=O)CSc2nnc(C3CCCCC3)n2C)cc1	10.7
Cc1ccc(CC(=O)NCCS(=O)c2ccc(Cl)cc2)cc1 (stereo unspecified)	-10.7
COc1cccc(NC(=O)CSc2nc(N)cc(N)n2)c1	23.0
O=C(Nc1ccc2nsnc2c1)NC1CCCCC1	56.9*	VCAM1 pot confirm=-5.8
CC(=O)Nc1cccc(NC(=O)c2cc3ccccc3o2)c1	-5.6
CCOC(=O)c1cccc(NC(=O)CN2C(=O)C3C4C=CC(C4)C3C2=O)c1 (stereo unspecified)	3.1
O=C(Cn1cnc([N+](=O)[O-])c1)Nc1cc(Oc2ccc(Cl)cc2Cl)cc([N+](=O)[O-])c1	-11.3
Cc1cc(NCc2ccccn2)ccc1Br	2.9
COc1ccc(OC)c(NS(=O)(=O)c2ccc3c(c2)n(C)c(=O)n3C)c1	-18.9
CC(=O)NC(Cc1ccccc1)C(=O)N1CCN(C(=O)c2cccs2)CC1 (stereo unspecified)	-6.8
COC(=O)c1cccc(NC(=O)C23CC4CC(C2)CC(n2cncn2)(C4)C3)c1	-7.6
COC(=O)NNC(=O)c1ccccc1C	6.2
C#CCSc1nc(Cc2ccc(Cl)cc2)nc2ccccc12	3.0
COc1ccc(OCC(=O)Sc2ccc(C)cc2)cc1	7.4
N=c1nc(N)nc2n1NC(c1ccc(F)cc1)=CS2	-55.4
CC(C)(C)OC(=O)N1CC(O)CC1C(=O)OCC(=O)c1ccccc1 (stereo unspecified)	21.3
CCOC(=O)N1CCC(n2c(=S)[nH]c3cc(OC)c(OC)cc3c2=O)CC1	0.7
Cc1cc(C)cc(NC(=O)CN2CCc3ccccc3C2)c1	-1.3
CC1CCCC(NC(=S)Nc2ccc(SC(F)F)cc2)C1C (stereo unspecified)	-3.4
CCN1CCCC1CNC(=O)Cn1cnc2sc(C)c(S(=O)(=O)N3CCC(C)CC3)c2c1=O (stereo unspecified)	48.1*	VCAM1 pot confirm=-1.7
COc1ccccc1C(=O)NC(CCSC)C(=O)NCC(c1ccco1)N(C)C (stereo unspecified)	10.0
Nc1c(Cl)cc(Cl)cc1C(=O)OCC(=O)NC1CC1	4.1
CCN(C1CCCCC1)S(=O)(=O)c1cn(C)c(=O)n(C)c1=O	-2.1
SMILES	VCAM1 pot	others
CC(=O)N1c2ccc(S(=O)(=O)CCC(=O)O)cc2CC1C (stereo unspecified)	-3.7
CCOC(=O)c1cnn(-c2cc(C)c3ccccc3n2)c1N	-1.8
CCCCOC(=O)c1c(C)oc2ccc(NS(=O)(=O)c3ccc4c5c(cccc35)C(=O)N4)cc12	-2.9
COc1cc2c(cc1NC(=O)c1cc(-c3ccncc3)nc3ccc(C)cc13)oc1ccccc12	-7.6
C=CCNc1oc(-c2ccc(OC)cc2)nc1C#N	44.8*	VCAM1 pot confirm=-10.1
Cc1nn(C)c(C)c1CN(C)C(=O)C1c2ccccc2Oc2ccccc21	17.9
CCOc1nc(-c2ccncc2)nc2ccccc12	43.4*	VCAM1 pot confirm=-8.9

Screening results deposited in PubChem by Columbia University Molecular Screening Center.
